In article PMC12864922, “TDP-43 directly inhibits mRNA accumulation in neurites through modulation of mRNA stability”:
The full ranking holds about 9,900 sequences; the median of “r (bound/input frequency ratio)” is about 0.7, and the highest 2% start at about 6.5. The list comes from a sample in which the highest values are over-represented; it also holds similar and randomly drawn sequences.

B1: ENSMUSG00000090935.713|Synj2bp (ssRNA)
RNA: GGGAGUUCUACAGUCCGACGAUCGCUUCGAUAUCCGCAUGCUAAAGUCCAGAGCUCUGCUCUCUGAGCAUCUGCCCCAGAUACAGAGGCAGAGUAUGAAGUGGAACAUUGUUUUAUUCCUAGGUGCUCAGGACAGACUGAUCAACCUCCAGUAACAUAUGUGGUUAGUAAGUGCUUCAGCUUGUGUAGCCAUUAAUAACCAAGUCAUAGGAUUGUGAAUCUAAAAUACUCCUGGGUAAAAUUUGUAUUAGAAUGGAAAAAAAAAUGAGGGUCAGAAAGGUGAGCUAACUUCAAGUUAGAUACUCUCUUGCGGUCGCACUAGUGUGGAAUUCUCGGGUGUCAAGG
B2: ENSMUSG00000031028.411|Tub (ssRNA)
RNA: GGGAGUUCUACAGUCCGACGAUCGCUUCGAUAUCCGCAUGCUACUUACCCCUCAUCCCCUCUUCUUUUUGGUCCUUGGCUGGGUAGCAAAUUGGUGAGAAGAGCAGCCUAGUCUGUAAGAGUGCAGGGCAGCUGGAACCUUAGGCAGCUCCUCUGUAUGCUACCGGCUCCACACCCUAACACUCUCCACCCUCUGCUCCAAACCAGUUCUUCUGCAGAGUGGUGAUGUUAGCUUCCCCAGCUCCUCUCCAAGUCUAGCUUUUUCUGUCCUUCUGGCUCCAAGGUGCUCUGUGUCUGUGUGUGUCUCUUGCGGUCGCACUAGUGUGGAAUUCUCGGGUGUCAAGG
B3: ENSMUSG00000031028.410|Tub (ssRNA)
RNA: GGGAGUUCUACAGUCCGACGAUCGCUUCGAUAUCCGCAUGCUAAGAUCCCUUACCCCUCAUCCCCUCUUCUUUUUGGUCCUUGGCUGGGUAGCAAAUUGGUGAGAAGAGCAGCCUAGUCUGUAAGAGUGCAGGGCAGCUGGAACCUUAGGCAGCUCCUCUGUAUGCUACCGGCUCCACACCCUAACACUCUCCACCCUCUGCUCCAAACCAGUUCUUCUGCAGAGUGGUGAUGUUAGCUUCCCCAGCUCCUCUCCAAGUCUAGCUUUUUCUGUCCUUCUGGCUCCAAGGUGCUCUGUGUCUGUCUCUUGCGGUCGCACUAGUGUGGAAUUCUCGGGUGUCAAGG
B4: ENSMUSG00000031028.414|Tub (ssRNA)
RNA: GGGAGUUCUACAGUCCGACGAUCGCUUCGAUAUCCGCAUGCUAUUCUUUUUGGUCCUUGGCUGGGUAGCAAAUUGGUGAGAAGAGCAGCCUAGUCUGUAAGAGUGCAGGGCAGCUGGAACCUUAGGCAGCUCCUCUGUAUGCUACCGGCUCCACACCCUAACACUCUCCACCCUCUGCUCCAAACCAGUUCUUCUGCAGAGUGGUGAUGUUAGCUUCCCCAGCUCCUCUCCAAGUCUAGCUUUUUCUGUCCUUCUGGCUCCAAGGUGCUCUGUGUCUGUGUGUGUGUGUCUGUCUGUGUGUGUCUCUUGCGGUCGCACUAGUGUGGAAUUCUCGGGUGUCAAGG
B5: ENSMUSG00000031028.413|Tub (ssRNA)
RNA: GGGAGUUCUACAGUCCGACGAUCGCUUCGAUAUCCGCAUGCUACCCCUCUUCUUUUUGGUCCUUGGCUGGGUAGCAAAUUGGUGAGAAGAGCAGCCUAGUCUGUAAGAGUGCAGGGCAGCUGGAACCUUAGGCAGCUCCUCUGUAUGCUACCGGCUCCACACCCUAACACUCUCCACCCUCUGCUCCAAACCAGUUCUUCUGCAGAGUGGUGAUGUUAGCUUCCCCAGCUCCUCUCCAAGUCUAGCUUUUUCUGUCCUUCUGGCUCCAAGGUGCUCUGUGUCUGUGUGUGUGUGUCUGUCUGUCUCUUGCGGUCGCACUAGUGUGGAAUUCUCGGGUGUCAAGG
B6: ENSMUSG00000031028.415|Tub (ssRNA)
RNA: GGGAGUUCUACAGUCCGACGAUCGCUUCGAUAUCCGCAUGCUAUUGGUCCUUGGCUGGGUAGCAAAUUGGUGAGAAGAGCAGCCUAGUCUGUAAGAGUGCAGGGCAGCUGGAACCUUAGGCAGCUCCUCUGUAUGCUACCGGCUCCACACCCUAACACUCUCCACCCUCUGCUCCAAACCAGUUCUUCUGCAGAGUGGUGAUGUUAGCUUCCCCAGCUCCUCUCCAAGUCUAGCUUUUUCUGUCCUUCUGGCUCCAAGGUGCUCUGUGUCUGUGUGUGUGUGUCUGUCUGUGUGUGUGUGUGUCUCUUGCGGUCGCACUAGUGUGGAAUUCUCGGGUGUCAAGG
B7: ENSMUSG00000031028.412|Tub (ssRNA)
RNA: GGGAGUUCUACAGUCCGACGAUCGCUUCGAUAUCCGCAUGCUACCUCAUCCCCUCUUCUUUUUGGUCCUUGGCUGGGUAGCAAAUUGGUGAGAAGAGCAGCCUAGUCUGUAAGAGUGCAGGGCAGCUGGAACCUUAGGCAGCUCCUCUGUAUGCUACCGGCUCCACACCCUAACACUCUCCACCCUCUGCUCCAAACCAGUUCUUCUGCAGAGUGGUGAUGUUAGCUUCCCCAGCUCCUCUCCAAGUCUAGCUUUUUCUGUCCUUCUGGCUCCAAGGUGCUCUGUGUCUGUGUGUGUGUGUCUCUCUUGCGGUCGCACUAGUGUGGAAUUCUCGGGUGUCAAGG
B8: ENSMUSG00000043670.304|Diras1 (ssRNA)
RNA: GGGAGUUCUACAGUCCGACGAUCGCUUCGAUAUCCGCAUGCUAGUCACAAAGAGACAGAGAAGCAGAAAGAAGGCUGAAGCCAGAUGACCAAGUAGGCCGGACCCCACUGUGUUCCCUUCUGUGUGCCAGGCACAGGGAGAGCCACAGCCUGAAGCCUGAGUCUGAGCAUAGCUGAGCCCUGACCUCUAGCCAGCCCAGGGCCCCCACAGCUGCCACCUGCUCCCAAGCCCCGGGAGUGGCUCCUGGCUGGACAGGGGGUCACAGCCCUUUCUCAGGGACACACCCUGAUAGCACAAUCUCUGCUCUUGCGGUCGCACUAGUGUGGAAUUCUCGGGUGUCAAGG
B9: ENSMUSG00000029636.41|Wasf3|31:35;229:235 (ssRNA)
RNA: GGGAGUUCUACAGUCCGACGAUCGCUUCGAUAUCCGCAUGCUACACAUCCUUCUGGAUUUGUUGAGUAUUUACACACAAAUACUUAAGUGCCACAGAACACAGCACACCGUGCUGCACACCAGGAAACUCGCAGUAUUAGUGCAUCACCCUGGAACAGCAUCUUGCUUCCCUCUCAGCCGUGAGAGUCCCCUCUCCUGUCCAUCCUGAUUUGGUGGGCUUGCCACGUAUCUGCGCAGCUGCCCCACGUCAGCUCUCUGCAAGAUCACUGGCACACACACUCAGUGAUGUCUUCCAACCAGUGGCUCUUGCGGUCGCACUAGUGUGGAAUUCUCGGGUGUCAAGG

molecular target: TDP-43 (Homo sapiens, UniProt Q13148 1-414); experiment: RNA Bind-n-Seq with designed 260-mer pool; 25 mM Tris-HCl, 150 mM KCl, 3 mM MgCl2, BSA (printed 500 mg/mL), 20 units/mL SUPERase IN; pH not stated; 500 nM RNA pool, 1 h, 4 C; TDP-43 5, 50, 500 nM; high values mean tight binding; conditions: protein: recombinant; tags: SBP (GST cleaved off with PreScission; pGEX-GST-SBP)
Sequence (Q13148 whole entry): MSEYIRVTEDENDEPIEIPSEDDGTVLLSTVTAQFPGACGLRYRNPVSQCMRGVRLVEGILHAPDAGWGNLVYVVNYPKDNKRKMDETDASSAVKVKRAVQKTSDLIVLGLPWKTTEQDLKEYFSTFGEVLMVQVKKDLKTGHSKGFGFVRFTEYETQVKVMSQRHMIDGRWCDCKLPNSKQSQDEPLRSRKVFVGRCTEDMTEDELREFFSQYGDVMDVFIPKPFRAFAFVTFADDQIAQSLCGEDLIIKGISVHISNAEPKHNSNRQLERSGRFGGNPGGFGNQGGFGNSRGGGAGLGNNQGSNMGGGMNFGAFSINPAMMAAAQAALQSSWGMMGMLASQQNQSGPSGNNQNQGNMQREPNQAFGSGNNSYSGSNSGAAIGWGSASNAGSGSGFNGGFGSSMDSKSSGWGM
In short: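 For each oligo, R gives binding as its mapped-read-normalized abundance after pulldown divided by its abundance in input. Bead-captured SBP-tagged TDP-43 (5, 50 or 500 nM) was incubated with 500 nM of an in vitro-transcribed 260-nt 3′ UTR oligo pool for 1 h at 4 °C in 25 mM Tris-HCl, 150 mM KCl, 3 mM MgCl2, BSA and SUPERase IN on streptavidin beads. Washed, biotin-eluted RNA was reverse transcribed, PCR-amplified and sequenced.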

Row | Binder | binding signal
1 | B1 | 1.85 R (bound/input frequency ratio)
2 | B2 | 1.34 R (bound/input frequency ratio)
3 | B3 | 1.11 R (bound/input frequency ratio)
4 | B4 | 6.55 R (bound/input frequency ratio)
5 | B5 | 3.56 R (bound/input frequency ratio)
6 | B6 | 6.65 R (bound/input frequency ratio)
7 | B7 | 2.36 R (bound/input frequency ratio)
8 | B8 | 0.472 R (bound/input frequency ratio)
9 | B9 | 0.406 R (bound/input frequency ratio)
